Inconclusive results are not listed. Calls of active or inactive are those of the source. Unless noted, the call rests on the fitted dose curve; in most records, active means well fitted curve in the direction sought with a large enough effect; inconclusive means small, poorly fitted or top-dose-only effect, or another doubt; inactive means no such curve, though single readings can be large; an effect the other way counts as inactive or inconclusive.

The source of these data is PubChem BioAssay (NCATS).

Assay [1] in a line: Cell Viability - SK-N-SH (AID 435; calls by dose curve; further: potency means the concentration at half of the fitted maximal effect). The conditions noted are these: SK-N-SH neuroblastoma cell viability qHTS. The procedure, abridged: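 Luminescent ATP signal served as the viability read-out after 40 hours of compound treatment of human neuroblastoma SK-N-SH cells. Concentration-response data, scaled between DMSO and 100 uM tamoxifen, gave AC50 values by standard Hill modeling.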
For orientation: In qHTS, concentration-response curves come from the screen itself.

The nature of assay [2]: Cell Viability - N2a (AID 540).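 Further: plate controls were DMSO alone for no effect and tamoxifen control for full effect; nearly all actives have a fitted effect of over 45% in size.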 The following applies: N2a mouse neuroblastoma cell viability; activity change, negative = cytotoxicity: at 92.2 µM (top of the series). The gist of the method: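 N2a mouse neuroblastoma, 1500 cells/well, 5 hr settle; compound 40 hr, 37 °C; CellTiter-Glo 20 min RT; luminescence; Hill-fit AC50.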
A short description of assay [3]: Cell Viability - H-4-II-E (AID 543). Further: on the % scale 0 is the no-effect control and ±100 the full control effect; nearly all actives have a fitted effect of over 35% in size. The following applies: H-4-II-E rat hepatoma viability; series mostly up to 92.2 µM. The procedure, abridged: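 qHTS, rat hepatoma H-4-II-E, 1500 cells/well; 40 hr compound exposure, 37 °C; CellTiter-Glo ATP luminescence after 20 min RT; AC50 by standard Hill fit.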
Assay [4] in a line: Cell Viability - Renal Proximal Tubule (AID 545).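 Further: 0% = DMSO only and -100% = 100 µM tamoxifen; nearly all actives have a fitted effect of over 40% in size.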 The conditions noted are these: renal proximal tubule cells viability, primary cells of rat origin; activity change, negative = cytotoxicity: at 91.7 µM (top of the series). The procedure, abridged:
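Luminescent ATP signal (CellTiter-Glo) served as the viability read-out after 40 hr compound exposure of freshly isolated rat proximal tubule cells at 37 °C. Concentration-dependent ATP loss was fitted with the Hill equation to give AC50.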

A short description of assay [5]: Cell Viability - LYMP2-001 (AID 921).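 Further: cells exposed to compound for 24 h at 37 °C; 0% = DMSO only and full inhibition = tetraoctylammonium bromide control wells; nearly all actives have a fitted effect of over 70% in size.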 The conditions noted are these: LYMP2-001 lymphoblastoid cell viability; series mostly up to 92.2 µM. The procedure, abridged:
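Steps: seed 2500 lymphoblastoid cells/well; 5 hr, 37 C; add compound; 24 hr, 37 C; CellTiter-Glo reagent, 30 min room temperature; read luminescence. Concentration-response modeled by Hill equation for AC50.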

A short description of assay [6]: MultiTox-Fluor Cytotoxicity Assay - LYMP1-001 - Live Cells (AID 947).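 Further: 0% = DMSO only and full inhibition = tetraoctylammonium bromide control.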 The conditions noted are these: LYMP1-001 lymphoblastoid cells, live-cell protease fluorescence viability; series mostly up to 92.2 µM.
Assay [7] is described as follows: Cell Viability - LYMP1-003 - Assay at 40 hr (AID 964). Further: on the % scale 0 is the no-effect control and ±100 the full control effect; nearly all actives have a fitted effect of over 60% in size. The following applies: LYMP1-003 lymphoblastoid viability; series mostly up to 92.2 µM. The gist of the method: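 LYMP1-003 lymphoblastoid cells, 2500/well; 5 hr preincubation, 40 hr compound exposure, 37 C; CellTiter-Glo 30 min RT; luminescence; Hill-fit AC50. Positive control tetraoctylammonium bromide.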

A short description of assay [8]: Cell Viability - LYMP2-004 (AID 966).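 Further: cells exposed to compound for 24 h; plate controls were DMSO only for no effect and tetraoctylammonium bromide control for full effect; nearly all actives have a fitted effect of over 65% in size.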 The conditions noted are these: LYMP2-004 lymphoblastoid cell viability, qHTS; series mostly up to 92.2 µM. The gist of the method: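 Luminescent ATP read-out (CellTiter-Glo, 30 min RT) after 24 hr compound exposure at 37 C; 2500 lymphoblastoid cells/well, complete medium. Decrease in ATP = cytotoxicity; AC50 from standard Hill model.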

Assay [9] can be described thus: Cell Viability - LYMP2-009 (AID 968).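 Further: cells exposed to compound for 24 h at 37 °C; 0% = DMSO alone and the full-kill end = tetraoctylammonium bromide at 92 µM; nearly all actives have a fitted effect of over 55% in size.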 The following applies: LYMP2-009 lymphoblastoid cell viability; series mostly up to 92.2 µM.
A short description of assay [10]: Cell Viability - LYMP2-015 (AID 971).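 Further: cells exposed to compound for 24 h; 0% = DMSO only and full effect = 92 µM tetraoctylammonium bromide; nearly all actives have a fitted effect of over 55% in size.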 The following applies: LYMP2-015 lymphoblastoid cell viability; series mostly up to 92.2 µM. The procedure, abridged:
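qHTS cytotoxicity: 2500 cells/well, 5 hr 37 C, compound 24 hr 37 C, CellTiter-Glo 30 min RT, luminescence. Loss of ATP = toxicity; AC50 via standard Hill fit.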

Assay [11] is described as follows: Cell Viability - LYMP2-017 (AID 972).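 Further: cells exposed to compound for 24 hours at 37 °C; on the % scale 0 is the no-effect control and ±100 the full control effect; nearly all actives have a fitted effect of over 55% in size.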 The conditions noted are these: LYMP2-017 lymphoblastoid cell viability; series mostly up to 92.2 µM. The procedure, abridged:
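Luminescent ATP read-out (CellTiter-Glo, 30 min RT) reports viable cell number. Cells: human lymphoblastoid line, 2500 per well, 5 hr preincubation, 24 hr compound exposure at 37 C. AC50 is derived from qHTS concentration-response data using the standard Hill model.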

Assay [12] can be described thus: Cell Viability - LYMP2-019 (AID 973).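 Further: cells exposed to compound for 24 h at 37 °C; 0% = DMSO alone and full effect = 92 µM tetraoctylammonium bromide; nearly all actives have a fitted effect of over 55% in size.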 The following applies: LYMP2-019 lymphoblastoid cell line viability; series mostly up to 92.2 µM. The gist of the method:
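qHTS, 1536-well; 2500 cells/well; 5 hr pre-incubation, 24 hr compound exposure, 37 C; CellTiter-Glo added, 30 min RT; luminescence read; AC50 via standard Hill equation.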

Assay [13] is described as follows: Cell Viability - LYMP2-010 (AID 981). The following applies: LYMP2-010 lymphoblastoid cell viability, qHTS; series mostly up to 92.2 µM. The procedure, abridged:
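qHTS cytotoxicity, 1536-well: 2500 cells/well, 5 hr settle, 24 hr compound at 37 C, CellTiter-Glo 30 min RT, luminescence read. Decrease in ATP = toxicity; AC50 via standard Hill equation. Positive control tetraoctylammonium bromide.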

The nature of assay [14]: qHTS assay for small molecule agonists of retinoid X receptor alpha signaling (AID 588544; calls by dose curve). The conditions noted are these: HEK293T RXRa-UAS-bla, beta-lactamase reporter, 18 h; 530 nm emission.
Assay [15] deals with Retinoic acid receptor RXR-alpha (Homo sapiens) (UniProt P19793). Described as above. The conditions noted are these: HEK293T RXRa-UAS-bla, beta-lactamase reporter, 18 h; series mostly up to 76.7 µM.
In assay [16] the target is Thyroid hormone receptor beta (Homo sapiens) (UniProt P10828). In words: qHTS assay for small molecule antagonists of thyroid hormone receptor beta signaling (AID 588547; active means well fitted inhibition curve with a large enough effect in the signal ratio, with a control signal flat, not every such curve was filed as active; the % refers to the signal ratio;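 further: cells stimulated with 0.4 nM T3 agonist during compound exposure; on the % scale 0 is the no-effect control and ±100 the full control effect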). The conditions noted are these: TR-UAS-bla HEK293, beta-lactamase ratio, antagonist mode, 18 h. The procedure, abridged: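 TR-UAS-bla GripTite HEK293 cells in 2% charcoal/dextran FBS medium were preincubated 4 h at 37 C, given compound (0.59 nM to 92 uM) plus 0.4 nM T3 (final) for 18 h, then CCF4 for 2 h at RT; Hill fit gave IC50.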

Assay [17] can be described thus: qHTS assay for small molecule disruptors of the mitochondrial membrane potential - 5 hr assay (AID 651755; calls by dose curve; further: on the % scale 0 is the no-effect control and ±100 the full control effect; nearly all actives have a fitted effect of over 40% in size). The following applies: JC-1-type ratio dye; series mostly up to 92.2 µM. The gist of the method: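 Seed HepG2 overnight, add compound, incubate 5 hr at 37C and 5% CO2, stain 30 min with Mito-MPS, then measure monomer (490/535 nm) and aggregate (540/590 nm) fluorescence.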

Assay [18] is described as follows: qHTS assay for small molecule agonists of the antioxidant response element (ARE) signaling pathway measured by Nrf2-dependant transcriptional activity (AID 720636; active means well fitted curve in the direction sought with a large enough effect in the repeat runs; an effect the other way counts as inactive or inconclusive;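 further: HepG2 cells with an ARE-driven luciferase reporter; % of control where 0% means no effect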). The following applies: ARE-luc HepG2, Nrf2 luciferase reporter, 16 h; series mostly up to 92.4 µM. The procedure, abridged:
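Nrf2-dependent transcription is measured in ARE-luc HepG2 cells: compound is applied for 16 hr at 37 C after a 6 hr attachment period, and luciferase activity is quantified by luminescence using ONE-Glo.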

Assay [19] has as its target Nuclear receptor subfamily 1 group I member 2 (Rattus norvegicus) (UniProt Q9R1A7). Nature of the assay: qHTS assay for small molecule activators of the rat pregnane X receptor (rPXR) signaling pathway (AID 651751; call rule not given here; further: 0% is about no effect). The following applies: rPXR reporter cells, luciferase (One-Glo), 24 h.
Assay [20] is described as follows: MultiTox-Fluor Cytotoxicity Assay - LYMP1-002 - Dead Cells (AID 960).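 Further: 0% = DMSO and 100% = tetraoctylammonium bromide; nearly all actives have a fitted effect of over 60% in size.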 The following applies: LYMP1-002 lymphoblastoid cells, dead-cell protease fluorescence; series mostly up to 46.1 µM. The procedure, abridged:
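Readout: fluorescence at 485/520 from cell-impermeant bis-AAF-R110 cleaved by proteases leaking from damaged cells. LYMP1-002 lymphoblastoid line, 16 hr compound treatment at 37 C, concentration-response in qHTS format; Hill-equation AC50 values.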

Retinoic acid receptor RXR-alpha (Homo sapiens), sequence (P19793 whole entry, looked up): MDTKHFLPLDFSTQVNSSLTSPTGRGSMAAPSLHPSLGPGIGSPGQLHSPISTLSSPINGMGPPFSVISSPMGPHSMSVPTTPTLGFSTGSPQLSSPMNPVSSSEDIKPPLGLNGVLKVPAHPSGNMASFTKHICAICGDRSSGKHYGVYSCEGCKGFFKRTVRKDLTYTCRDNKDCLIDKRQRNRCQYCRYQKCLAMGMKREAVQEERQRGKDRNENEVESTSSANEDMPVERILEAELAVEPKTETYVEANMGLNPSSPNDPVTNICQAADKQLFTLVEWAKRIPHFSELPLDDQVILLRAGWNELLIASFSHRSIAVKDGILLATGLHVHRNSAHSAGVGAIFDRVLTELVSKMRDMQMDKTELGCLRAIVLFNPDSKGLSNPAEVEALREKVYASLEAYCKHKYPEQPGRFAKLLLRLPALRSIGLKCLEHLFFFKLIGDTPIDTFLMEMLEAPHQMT
Nuclear receptor subfamily 1 group I member 2 (Rattus norvegicus), sequence (Q9R1A7 whole entry, looked up): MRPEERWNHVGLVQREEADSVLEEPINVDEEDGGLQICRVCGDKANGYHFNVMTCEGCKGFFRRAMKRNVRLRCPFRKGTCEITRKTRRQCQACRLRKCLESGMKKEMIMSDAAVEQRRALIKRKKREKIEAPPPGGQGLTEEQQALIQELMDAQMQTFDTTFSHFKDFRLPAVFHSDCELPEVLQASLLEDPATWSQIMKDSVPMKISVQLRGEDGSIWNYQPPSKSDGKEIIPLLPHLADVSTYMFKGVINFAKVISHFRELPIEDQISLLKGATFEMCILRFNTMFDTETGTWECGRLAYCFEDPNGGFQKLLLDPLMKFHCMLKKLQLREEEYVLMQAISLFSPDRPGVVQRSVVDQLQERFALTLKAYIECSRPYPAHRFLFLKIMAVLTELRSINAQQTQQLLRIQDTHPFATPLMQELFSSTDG
Thyroid hormone receptor beta (Homo sapiens), sequence (P10828 whole entry, looked up): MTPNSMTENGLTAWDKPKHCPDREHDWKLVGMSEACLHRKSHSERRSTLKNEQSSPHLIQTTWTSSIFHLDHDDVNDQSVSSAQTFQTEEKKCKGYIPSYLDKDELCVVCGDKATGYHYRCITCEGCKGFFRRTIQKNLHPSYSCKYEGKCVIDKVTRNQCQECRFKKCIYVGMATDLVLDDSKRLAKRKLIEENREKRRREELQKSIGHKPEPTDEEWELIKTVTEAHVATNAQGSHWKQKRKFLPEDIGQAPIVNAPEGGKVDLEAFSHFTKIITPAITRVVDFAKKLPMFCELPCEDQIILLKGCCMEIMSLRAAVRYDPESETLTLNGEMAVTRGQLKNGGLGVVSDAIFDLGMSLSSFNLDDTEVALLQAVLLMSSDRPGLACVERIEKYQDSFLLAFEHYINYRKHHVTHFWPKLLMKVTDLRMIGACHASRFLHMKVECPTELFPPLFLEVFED

Turning to `Cc1ccc(N)cc1[N+](=O)[O-]`, the Potency in [1] is > 92 µM (inactive). The activity change, negative = cytotoxicity in assay [2] was -8.48% (inactive). Besides, the Potency entry in [3], in [4], in assay [5], in assay [6], in assay [7] and in [8] was “inactive” throughout. Further, the Potency entry in assay [9], in assay [10], in [11], in [12], in assay [13] and in [15] was “inactive” each time. Moreover, the Potency result in assay [17] and in assay [18] was “inactive” in each case. Besides, the max response in assay [14] is 4.03%; in assay [19], -0.278% (inactive). In assay [16], the activity change % (negative = inhibition) was -24.5% (inactive).
Take `Cc1ccc2ccc3cccc4ccc1c2c34`: the Potency in assay [1] is > 92 µM (inactive). The activity change, negative = cytotoxicity in assay [2] is -16.7% (inactive). Also, the Potency result in assay [3], in [4], in [5], in assay [6], in assay [7] and in assay [8] was “inactive” in each case. For the same compound, the Potency entry in assay [9], in [10], in assay [11], in assay [12], in assay [13] and in [15] was “inactive” throughout. Also, the max response in [14] is -15.6%; in assay [19], 10% (inactive). In assay [16], the activity change % (negative = inhibition) is 1.52% (inactive).
Consider `Cc1c(N)cccc1Cl`, for which the Potency in assay [1] is > 92 µM (inactive). In assay [2], the activity change, negative = cytotoxicity was -8.37% (inactive). Besides, the Potency entry in assay [3], in assay [4], in [5], in [6], in [20] and in assay [7] was “inactive” in each case. Also, the Potency entry in assay [8], in [9], in [10], in [11], in assay [12] and in assay [13] was “inactive” in each case. Also, the Potency entry in assay [15], in assay [17] and in [18] was “inactive” each time. For the same compound, the max response was 8.41% in assay [14] and 7.66% (inactive) in assay [19]. The activity change % (negative = inhibition) in assay [16] is 0.909% (inactive).
On to `Cc1cccnc1`, for which the Potency in assay [1] was > 92 µM (inactive). Moreover, the Potency result in [3], in [4], in assay [5], in assay [6], in assay [20] and in assay [7] was “inactive” each time. Further, the Potency result in assay [8], in assay [9], in assay [10], in assay [11], in assay [12] and in [13] was “inactive” each time. In addition, the Potency result in assay [15], in [17] and in assay [18] was “inactive” in each case. Moreover, the max response in assay [14] was 9.82%; in assay [19], -3.97% (inactive). In addition, the activity change % (negative = inhibition) in assay [16] is 13.1% (inactive).
In the case of `CCNC(=S)NCC`, the Potency in [1] was > 92 µM (inactive). The activity change, negative = cytotoxicity in [2] is -22% (inactive). The Potency entry in assay [3], in assay [4], in [5], in assay [6], in assay [20] and in [7] was “inactive” throughout. Also, the Potency result in assay [8], in assay [9], in assay [10], in assay [11], in [12] and in [13] was “inactive” each time. Moreover, the Potency result in [15], in assay [17] and in assay [18] was “inactive” throughout. The max response in assay [14] is -2.72%; in assay [19], -0.653% (inactive). Further, the activity change % (negative = inhibition) in assay [16] is -1.42% (inactive).
Take `c1ccc(COCc2ccccc2)cc1`: the Potency in [1] is > 92 µM (inactive). In addition, in assay [2], the activity change, negative = cytotoxicity was -4.56% (inactive). Moreover, the Potency result in assay [3], in assay [4], in assay [5], in [6], in assay [20] and in assay [7] was “inactive” in each case. Moreover, the Potency entry in assay [8], in assay [9], in assay [10], in assay [11], in assay [12] and in assay [13] was “inactive” each time. Also, the Potency result in [15], in assay [17] and in assay [18] was “inactive” each time. The max response in [14] is -5.39%; in assay [19] it was 4.39% (inactive). Further, the activity change % (negative = inhibition) in assay [16] was -18.1% (inactive).
Consider `CCCCC(CC)COCCCN` (stereo not drawn), for which the Potency in [1] is > 92 µM (inactive). In addition, the Potency result in assay [3], in [4], in [5], in [6], in [20] and in [7] was “inactive” each time. Moreover, the Potency entry in [8], in [9], in assay [10], in assay [11], in assay [12] and in assay [13] was “inactive” in each case. The Potency entry in assay [15] and in assay [18] was “inactive” each time. Moreover, the max response in [14] is 1.27%; in [19] it was 1.77% (inactive). Moreover, the activity change % (negative = inhibition) in assay [16] is 3.53% (inactive).
